# FMDV inh = blocks foot and mouth disease virus | FMDV antiviral cell-based qHTS | Potency, µM (doses to about 57.9 µM), for inactives: at the highest dose activity change, negative = inhibition, hits mostly inhibitors | hit rate 1.2% among 410,000 | AID 1159524; calls by dose curve; tested in HEK293T cells; note: read-out not given here; potency is the fitted concentration of half-maximal effect; nearly all actives have a fitted effect of over 45% in size
# Vaccinia Venus = inhibitors of vaccinia virus (Venus reporter) | Vaccinia virus Venus reporter expression, fluorescence | Potency, µM (top dose mostly 36.5 µM), without a hit: at the highest dose activity change, negative = inhibition, actives largely listed as inhibitors | hit rate 0.46% among 330,000 | AID 720580; calls by dose curve; tested in A549 cells; note: potency is the fitted concentration of half-maximal effect; nearly all actives have a fitted effect of over 30% in size
# VACV mCherry inh = inhibitors of vaccinia virus infection (mCherry reporter signal) | Potency, µM (titrated, usually from 36.5 µM), for the others: at the top dose activity change, negative = inhibition, most hits filed as inhibitors | AID 720579 | Vaccinia virus mCherry reporter infection, fluorescence | hit rate 0.63% among 310,000; calls by dose curve; tested in A549 cells; note: potency is the fitted concentration of half-maximal effect; nearly all actives have a fitted effect of over 35% in size
# HCV inh = HCV inhibition; Huh7.5.1 HCVcc-Cre infection, luciferase reporter, 44 h; Potency, µM (doses to about 41.8 µM), without a hit: top-dose activity change, negative = inhibition, usual class: inhibitors; hit rate 3.4% among 340,000; note: potency is the fitted concentration of half-maximal effect
#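 Luciferase read-out (15 sec integration) after a 15 min room-temperature substrate step quantifies HCVcc-Cre infection. Cells, 1,000 per well, had compound added 4 h post-plating, then virus at ~0.5 moi, and were cultured 44 h.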
# FBPA Giardia inh = Giardia lamblia aldolase inhibition. Potency, µM (top dose mostly 59.6 µM), without a hit: at the top dose activity, negative = inhibition, most hits filed as inhibitors. AID 2451. purified Giardia FBPA. hit rate 0.71% among 290,000. A8B2U2; note: potency is the fitted concentration of half-maximal effect; nearly all actives have a fitted effect of over 55% in size
# Target sequence (A8B2U2 whole entry, looked up): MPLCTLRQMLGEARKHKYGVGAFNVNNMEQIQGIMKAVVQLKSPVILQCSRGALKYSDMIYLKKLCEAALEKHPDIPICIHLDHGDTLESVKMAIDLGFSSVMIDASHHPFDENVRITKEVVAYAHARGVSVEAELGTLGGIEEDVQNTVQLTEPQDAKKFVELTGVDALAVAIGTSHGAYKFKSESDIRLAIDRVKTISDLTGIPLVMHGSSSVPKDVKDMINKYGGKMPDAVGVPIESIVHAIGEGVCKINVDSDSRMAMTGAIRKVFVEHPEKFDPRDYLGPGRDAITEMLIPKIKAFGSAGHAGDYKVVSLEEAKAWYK
#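 40 nM FBPA preincubated 10 min at RT with compound (up to 57.5 uM final), then substrate plus GAPDH/TPI/NAD/arsenate coupling and diaphorase/resazurin added. Fluorescence read after 20 min at RT, 525/598 nm.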
# HCMV inh = blocks human cytomegalovirus replication. HFF cells, HCMV-luciferase reporter, 72 h; stronger effect = lower value. activity change, negative = inhibition, % at 57.5 µM. hit rate 4.5% among 410,000. AID 1259415; in the data active = activity change below about -60%; inconclusive = no clear call, values can overlap the other calls; inactive = above about -39%
#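 HFF cells seeded 16 h at 37C, treated with compounds, infected with luciferase-reporter HCMV at MOI 1 PFU/cell; luciferase read at 72 h post infection, normalized to buffer-only and Salinomycin controls.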
# An asterisk follows results filed as active; i = inactive; ? = inconclusive; · = no result shown; [ ] = another dose, or the depositor's remark. Only some compounds are listed: those with a hit (about 7.5% of all), similar ones and a draw of the others. Unless noted, calls come from the whole dose curve; as a rule, active = well fitted curve in the direction sought with a large enough effect; inconclusive = small, poorly fitted or top-dose-only effect, or another doubt; inactive = no such curve, though single readings can be large; an effect the other way counts as inactive or inconclusive. % is set by controls: 0 for no effect and ±100 for the full control effect.
SMILES,FMDV inh,Vaccinia Venus,VACV mCherry inh,HCV inh,FBPA Giardia inh,HCMV inh
Fc1ccc(C2=NOC(c3nnc(-c4ccccc4)o3)C2)cc1 (stereo not drawn),0%,-9%,-2%,1%,2%,-65*
CNC(=S)NNC(=O)COc1ccccc1C,·,-2%,-2%,-3%,-11%,?
CCOC(=O)C1=C(C)N=c2sc(=Cc3ccc(OCC(=O)O)cc3)c(=O)n2C1c1ccc(Cl)cc1 (stereo not drawn),?,-2%,i,·,·,0
CCOC(=O)c1c(C)n2c3c(cc(C)cc13)CCC2,4%,1%,i,10µM*,-12%,?
O=C(NCCOc1ccccc1)C1CCC(=O)N(C2CCCCCC2)C1 (stereo not drawn),4%,-12%,-13%,-5%,9%,-16
Cc1ccc2c(c1)N(C(=O)CCC(=O)NC1CCN(Cc3ccccc3)CC1)CC(C)O2 (stereo not drawn),0%,-18%,-6%,-28%,0%,-7
CC(N)=O,·,·,·,·,2%,·
COC(=O)c1cc(=O)n(Cc2cccs2)c(=Nc2ccc(F)cc2)s1,?,?,-5%,?,-3%,-29
Cc1cc2oc(=O)cc(CN(C)Cc3ccccc3)c2cc1C(C)C,-24%,0%,-22%,8.9µM*,5%,-32
COc1cc(C(CCN2CCCC2)c2c(OC)cc(OC)c3c(C)cc(=O)oc23)cc(OC)c1OC (stereo not drawn),7%,-21%,15%,10µM*,-5%,-26
CCn1c2c(c(=N)c3c1CCC3)CCCC2,-24%,-9%,i,-16%,-1%,-67*
Cc1c(OCC(=O)NCc2ccccn2)ccc2c(-c3ccccc3)cc(=O)oc12,-19%,-9%,3%,12%,5%,4
COCc1ccc(O)c2ncccc12,-29%,?,·,5.6µM*,12%,-94*
O=C(C[C@@H]1C=C[C@@H](NC(=O)C2CC2)[C@@H](CO)O1)NCc1ccccc1Cl,-8%,-2%,-8%,·,·,-62*
N=c1c2c(-c3ccccc3)c(-c3ccccc3)n(Cc3ccco3)c2ncn1CCCn1ccnc1,?,?,-21%,?,9%,-97*
CC(C)(C)C(=O)Nc1ccc(C(=O)N/N=C/c2ccccc2OC(=O)c2ccc(Cl)cc2)cc1,-2%,?,7.9µM*,10µM*,-12%,-23
CCCOc1cccc(NC(=O)c2cc(C)oc2C)c1,-7%,-17%,-1%,10µM*,2%,?
O=C(Oc1ccc(Br)cc1C(=O)/C=C/c1ccccc1F)c1ccco1,?,-3%,?,10µM*,·,-78*
CCCCOc1ccc(NC(=O)Cn2nnnc2-c2ccccc2F)cc1,-9%,2%,1%,·,·,10
Cc1cc(C)cc(NC(=O)CN(c2cccc(C)c2C)S(=O)(=O)c2ccccc2)c1,-9%,1%,6%,·,·,?
CC(=O)Oc1cc(-c2coc3cc(OC(C)=O)c(OC(C)=O)c(OC(C)=O)c3c2=O)cc(OC(C)=O)c1OC(C)=O,7%,-3%,-17%,·,5.6µM*,·
CC1=Nc2cc(C(=O)NC3CCCC3)ccc2Sc2ccc(C)cc21,-2%,?,-7%,·,·,-93*
CCc1cccc(C)c1NC(=O)c1cc(S(=O)(=O)N(C)Cc2ccccc2)ccc1F,?,-17%,-27%,·,·,?
Cc1oc(-c2ccccc2F)nc1CS(=O)(=O)CC(=O)N1CCN(c2cccc(C(F)(F)F)c2)CC1,35µM*,?,?,·,·,-24
CCCCCCCCCCCCCC/C(C(=O)O)=C(\C)C(=O)O,·,·,·,·,11%,·
SMILES,FMDV inh,Vaccinia Venus,VACV mCherry inh,HCV inh,FBPA Giardia inh,HCMV inh
CCn1c2ccccc2c2cc(NC(=O)CN3CCCC3)ccc21,-6%,0%,?,?,8%,-18
O=C(Nc1ccc(-c2nc3cc(NC(=O)c4ccccc4F)ccc3o2)cc1)c1ccccc1F,6%,-4%,-5%,·,·,6
COc1ccc2c3c(n(C)c2c1)[C@H](CO)N(C(=O)c1cccc(F)c1)CC31CN(C(=O)c2cccc(F)c2)C1,·,·,·,·,·,26
N#Cc1ccc(OCC(=O)N2CCN(S(=O)(=O)c3ccc(Cl)s3)CC2)cc1,?,·,·,?,·,-61*
O=[N+]([O-])c1ccc(NNC(=S)Nc2ccccc2)cc1,-1%,?,?,11µM*,?,·
Cc1cc(NC(=O)CS(=O)(=O)c2cn(Cc3cccc(F)c3)c3ccccc23)no1,40µM*,-15%,-19%,?,-28%,-34
Nc1ccccc1O,-6%,1%,i,-16%,·,·
CC1=C(C(=O)N2CCOCC2)CC(CC(=O)NC2CCCCC2)C(=O)N1CCCN1CCCC1=O (stereo not drawn),-1%,-16%,-7%,·,·,-11
CCOc1cc(C(=O)Nc2ccc3c(c2)n(C)c(=O)c(=O)n3C)cc(OCC)c1OCC,-20%,-5%,-7%,·,·,6
Cc1cc(-n2c(C)c3c(C)nnc(C)c3c2C)ccc1N,-18%,0%,15%,-76%,-25%,-62*
COc1ccc2c(c1OC)C(=O)OC2N1C(=O)CC[C@H]1C(=O)Nc1ccc(F)cc1F (stereo partly drawn),-17%,1%,4%,0.56µM*,-8%,18
C/C(=N\OC(=O)c1c(-c2ccccc2Cl)noc1C)c1ccncc1,?,-8%,-12%,-11%,-1%,-1
Cc1ccc(CNS(=O)(=O)c2cnc(N)nc2)cc1,4%,-1%,-15%,·,·,35
O=C(CSc1ncnc2c1cnn2-c1ccccc1Cl)N1CCN(C(=O)c2ccco2)CC1,35µM*,-15%,i,-25%,3%,24
CN1CCN(c2nc(-c3cccnc3)nc3ccccc23)CC1,6%,-10%,-11%,-24%,2%,9
COc1ccc(N2C(=O)C3C(C2=O)C(C(=O)c2ccc(Cl)cc2)N2CCCC32)cc1 (stereo not drawn),?,17%,-8%,5%,-25%,-60*
COc1ccc(-c2cc(C3CCN(Cc4ccc([N+](=O)[O-])cc4)CC3)[nH]n2)cc1,?,-3%,-14%,?,-2%,?
Cc1nn(-c2nc3ccccc3[nH]2)c(N)c1-c1ccccc1,-14%,?,?,32µM*,0%,38
O=C(O)c1ccc(N/N=C/c2c[nH]c3ccccc23)cc1,6.3µM*,·,·,13%,-5%,-65*
Cc1ccc2[nH]c3c(c2c1)CN(C(=O)CN1CCN(C(=O)c2ccco2)CC1)CC3,·,·,·,·,-13%,7
COc1ccc(C2C(Oc3ccccc3)C(=O)N2c2ccc(C)c(C)c2)cc1OC (stereo not drawn),-5%,-17%,-16%,11µM*,·,-4
CCOC(=O)[C@]12Cc3cc(C)ccc3[C@H]1N(CCC(=O)OC)C(=O)c1cc(OC)ccc12,32µM*,?,?,·,·,-109*
COc1ccc(-c2csc(C(O)c3ccc(OC)cc3)n2)cc1 (stereo not drawn),-25%,-19%,-24%,·,·,-72*
